Experimental data: PubChem BioAssay (EPA / NIEHS)
Active and inactive are the calls of the source. The calls were made as follows: active = hit-call score of the fitted dose curve at least 0.9, where 1 is the maximum; inactive = score below 0.9.

experiment: BSK_4H_SRB: Viability Assessment in the BioMAP Diversity Plus: 4H Assay (AID 2283027); conditions: primary human endothelial cells (HUVEC);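 also: cells exposed to compound for 24 h before staining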;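 as to AC50: curves fitted both ways versus DMSO so AC50 may be loss or gain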
Procedure: BSK_4H is a cell-based, multiplexed-readout assay that uses umbilical vein endothelium, a human vascular primary cell, with measurements taken at 24 hours after chemical dosing in a 96-well plate.BSK_4H_SRB is an assay component measured in the BSK_4H assay. It measures […] related to cell death using Sulforhodamine staining technology.Data from the assay component BSK_4H_SRB was analyzed into 1 assay endpoint. This assay endpoint, BSK_4H_SRB, was analyzed with bidirectional fitting relative to DMSO as the negative control and baseline of activity. Using a type of viability reporter, gain or loss-of-signal activity can be used to understand changes in the signaling. Furthermore, this assay endpoint can be referred to as a primary readout, because this assay has produced multiple assay endpoints where this one serves a signaling function. To generalize the intended target to other relatable targets, this assay endpoint is annotated to the cell morphology intended target family, where the subfamily is cell conformation.
The levels of cell surface (or secreted, indicated by the prefix "s") biomarker endpoints were measured by ELISA. Overt cytotoxicity to cells in confluent adherent cultures (all systems other than the BT system) was assessed by measuring total protein levels using sulforhodamine B (SRB) staining in parallel cultures at the time of biomarker measurements, indicated as SRB endpoints. For proliferation assays for adherent cell types, individual cell types are cultured at sub-confluence and relative cell numbers quantified by SRB staining at time points optimized for each system (48 h: 3C and CASM3C systems; 72 h: BT and HDF3CGF systems; 96 h: SAg system). SRB was performed by staining cells with 0.1% SRB after fixation with 10% TCA and reading wells at 560 nm.Viability and proliferation of PBMC (T cells) was quantified by Alamar Blue reduction for the SAg and BT systems. For PBMC viability (referred to as PBMC Cytotoxicity within the assay endpoint names), cells were plated (75,000/well in a 96-well plate) and then chemical samples added for 1 h before addition of activators, SEB and TSST-1 (20 ng/mL final concentration each). Cells were incubated for 90 h. Then, Alamar Blue (20 uL/well) (Invitrogen, Cat DAL1100) was added for 6 h, and the plates were read with a fluorescence microplate reader at 546/580 nm (excitation/emission). For PBMC proliferation, cells were plated and activated as above but incubated for only 16 h prior to addition of Alamar Blue. Plates were read after 6 h.

Structure (SMILES) | outcome | AC50
Cc1occc(=O)c1O | inactive | 
O=NO | inactive | 
C/C=C/C=C/C(=O)O | inactive | 
CC(C)COC(=O)CCCCC(=O)OCC(C)C | inactive | 
Nc1nc(Cl)nc2c1ncn2[C@H]1C[C@H](O)[C@@H](CO)O1 | inactive | 
CC(=O)S[C@H](C(=O)N[C@H]1Cc2ccccc2[C@H]2CCC[C@@H](C(=O)O)N2C1=O)C(C)C | inactive | 
O=C1CCCCC1 | inactive | 
O=Cc1ccccc1C=O | inactive | 
CCCCCCCCCCCCCCOS(=O)(=O)O | inactive | 
CCCC[C@H]1CN(CC2CCOCC2)C(=O)OC12CCN(C1(C)CCN(C(=O)c3c(C)ncnc3C)CC1)CC2 | inactive | 
C/C=C/c1ccc(OC)cc1 | inactive | 
O=C(N[C@@H](c1ccccc1)[C@@H]1CCCCN1)c1cccc(C(F)(F)F)c1Cl | inactive | 
CC1(C)C(=O)NC(=O)N1CO | inactive | 
NC(=Nc1ccccc1)Nc1ccccc1 | inactive | 
Cc1cn([C@H]2C=C[C@@H](CO)O2)c(=O)[nH]c1=O | inactive | 
CC(=O)OCC(COC(C)=O)OC(C)=O | inactive | 
CC(C)c1cccc(C(C)C)c1NC(=O)NS(=O)(=O)c1cc(C(C)(C)O)co1 | inactive | 
CCCCCCCCCC[N+](C)(C)[O-] | inactive | 
CCCCCCC(C=O)=Cc1ccccc1 |  | 31.8 µM (active)
C=CCc1ccc(OC)c(OC)c1 | inactive | 

Structure (SMILES) | outcome | AC50
O=C(O)c1cccnc1 | inactive | 
Cc1ccc(-c2cc(C(F)(F)F)nn2-c2ccc(S(N)(=O)=O)cc2)cc1 |  | 28 µM (active)
COc1ccc(OC(F)(F)F)cc1CN[C@H]1CCCN[C@H]1c1ccccc1 |  | 14.3 µM (active)
O=[Si]=O | inactive | 
COC(=O)[C@H]1[C@H]2C[C@@H]3c4[nH]c5cc(OC)ccc5c4CCN3C[C@H]2C[C@@H](OC(=O)c2cc(OC)c(OC)c(OC)c2)[C@@H]1OC |  | 22.5 µM (active)
Cc1ccc(C(C)(C)C)c(O)c1 | inactive | 
COC(=O)CCCC(=O)OC | inactive | 
CCc1cc(C2=C(C(=O)O)N(c3ccccc3C(F)(F)F)S(=O)(=O)c3ccccc32)cc2c1OCO2 | inactive | 
CC(=O)CC(c1ccccc1)c1c(O)c2ccccc2oc1=O (stereo not given) | inactive | 
O=C(O)c1[nH]n(-c2ccc(S(=O)(=O)O)cc2)c(=O)c1N=Nc1ccc(S(=O)(=O)O)cc1 | inactive | 
CSc1ccc(Oc2ccc(S(N)(=O)=O)cc2CN(C)C)cc1C | inactive | 
CC(C)NCC(O)c1ccc(O)c(O)c1 (stereo not given) | inactive | 
O=C(Oc1ccccc1)c1cccc(C(=O)Oc2ccccc2)c1 | inactive | 
CN(C)CCCN(C)CCCN(C)C | inactive | 
CCCCCCC(CCCCCCCCCCC(=O)OCC(COC(C)=O)OC(C)=O)OC(C)=O (stereo not given) | inactive | 
CN(C)C(=O)NC1(c2ccccc2)CCN(CCC[C@]2(c3ccc(Cl)c(Cl)c3)CCCN(C(=O)c3ccccc3)C2)CC1 | inactive | 
OCC(CO)n1cnc(-c2ccc(F)cc2)c1-c1ccnc(Oc2ccccc2)n1 | inactive | 
NCCOCCOCCN | inactive | 
Oc1ccc(O)cc1 | inactive | 
COc1ccc(C(=O)Nc2nc3ccccc3c(NCc3ccccc3)c2C#N)cc1 | inactive | 
